The nature of assay [1]: ACEA_AR_agonist_AUC_viability: ACEA Biosciences xCELLigence Real-Time Cell Analysis on Androgen Receptor Agonism for Viability (AID 2283775).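 For AC50: viability read 80 hours after compound addition.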 Summed up:
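22Rv1 cells; impedance growth kinetics; 8-pt 1:4 dilutions from 100 uM top final, ≤0.5% DMSO; n = 2; 80 h read; AUC viability, loss-of-signal vs DMSO.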

Assay [2] in a line: ACEA_AR_antagonist_AUC_viability: ACEA Biosciences xCELLigence Real-Time Cell Analysis on Androgen Receptor Antagonism for Viability (AID 2283776).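 Note: 22Rv1 human prostate cancer cells growing on impedance electrode plates; area under impedance growth curve at 80 h after dosing as viability; hits lower the growth signal relative to DMSO meaning cytotoxicity.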 An outline of the steps:
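Impedance read-out (RT-CES): area under growth curve at 80 h post-dose, loss of signal scored vs DMSO baseline. 22Rv1 cells; 8-pt 1:4 series, top 100 uM final, ≤0.5% DMSO; biological duplicate.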

Assay [3] has as its target zebrafish Estrogen Receptor (ESR1), esr1 (gene 259252) (UniProt P57717). Put plainly: ATG_zfER1_XSP1: Attagene TRANS-FACTORIAL Multi-Species (XSP1) HepG2 Assay for zebrafish Estrogen Receptor (ESR1) (AID 2283772). Summed up:
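Readout: fluorescent reporter mRNA, RT-PCR plus FAM labelling, HpaI digest, capillary electrophoresis; gain-of-signal fit vs DMSO. HepG2, transient multi-reporter TRANS (NR-GAL4 chimera), 24 h chemical exposure, 3 nM 6-alpha-fluorotestosterone co-added.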

For assay [4], the system named is zebrafish Estrogen Receptor (ESR2B), gene 317733. Put plainly: ATG_zfER2b_XSP1: Attagene TRANS-FACTORIAL Multi-Species (XSP1) HepG2 Assay for zebrafish Estrogen Receptor (ESR2B) (AID 2283773). An outline of the steps:
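Medium contained 3 nM 6-alpha-fluorotestosterone. Reporter mRNA induction by exogenous zebrafish ER2b-Gal4 chimera was read 24 h post-dose in transiently transfected HepG2 cells, using RT-PCR, fluorescent labelling, HpaI digestion and capillary electrophoresis.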

Assay [5] concerns frog Estrogen Receptor (ESR2), gene 100174814. Put plainly: ATG_frER2_XSP1: Attagene TRANS-FACTORIAL Multi-Species (XSP1) HepG2 Assay for frog Estrogen Receptor (ESR2) (AID 2283774). An outline of the steps:
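Reporter mRNA from a multiplexed TRANS system, measured by RT-PCR with fluorescent labelling and capillary electrophoresis, 24 hours after chemical exposure. Human HepG2 liver cells carried exogenous frog ER-Gal4 chimera; medium included 3 nM 6-alpha-fluorotestosterone; increases versus DMSO analysed.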

For assay [6], the system named is frog Estrogen Receptor (ESR1), gene 398734. Put plainly: ATG_frER1_XSP1: Attagene TRANS-FACTORIAL Multi-Species (XSP1) HepG2 Assay for frog Estrogen Receptor (ESR1) (AID 2283777). Summed up:
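HepG2 cells transiently transfected with GAL4-UAS reporter units and frog ER–Gal4 chimera were dosed for 24 h with 3 nM 6-alpha-fluorotestosterone present. Reporter mRNA was measured by RT-PCR and capillary electrophoresis; gain of signal fitted versus DMSO.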

Assay [7] relates to zebrafish Estrogen Receptor (ESR2A), gene 317734. Put plainly: ATG_zfER2a_XSP1: Attagene TRANS-FACTORIAL Multi-Species (XSP1) HepG2 Assay for zebrafish Estrogen Receptor (ESR2A) (AID 2283778). An outline of the steps: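 Reporter transcripts were quantified by RT-PCR, 6-FAM labelling, HpaI digestion and capillary electrophoresis after 24 h dosing. The cells were HepG2 transiently carrying a zebrafish ER2a–Gal4 construct plus multiplexed UAS reporters; medium contained 3 nM 6-alpha-fluorotestosterone.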

The target in assay [8] is chicken Estrogen Receptor (ESR1), ESR1 (gene 396099) (UniProt P06212). Put plainly: ATG_chERa_XSP1: Attagene TRANS-FACTORIAL Multi-Species (XSP1) HepG2 Assay for chicken Estrogen Receptor (ESR1) (AID 2283779). An outline of the steps: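 Trans-activation of an exogenous chicken ERα–Gal4 chimera read as reporter transcript (RT-PCR, fluorescent labeling, capillary electrophoresis) after 24 h compound exposure of transfected HepG2; medium held 3 nM 6-alpha-fluorotestosterone. Positive-direction fit against DMSO.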

Assay [9] addresses Estrogen receptor (Homo sapiens) (UniProt P03372). Put plainly: ATG_hERa_XSP1: Attagene TRANS-FACTORIAL Multi-Species (XSP1) HepG2 Assay for human Estrogen Receptor (ESR1) (AID 2283780). An outline of the steps:
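Reporter transcripts from multiplexed GAL4-UAS units driven by NR-Gal4 chimeras in transiently transfected HepG2 were measured by RT-PCR with capillary electrophoresis 24 h post-dose, with 3 nM 6-alpha-fluorotestosterone present; gain-of-signal relative to DMSO.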

Assay [10] concerns turtle Estrogen Receptor (ESR1), gene 101933533. Put plainly: ATG_trERa_XSP1: Attagene TRANS-FACTORIAL Multi-Species (XSP1) HepG2 Assay for turtle Estrogen Receptor (ESR1) (AID 2283781). An outline of the steps:
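Transactivation measured 24 h post-dose as reporter mRNA (RT-PCR, fluorescent capillary electrophoresis) from an NR-Gal4 turtle ER construct in HepG2. Medium included 3 nM 6-alpha-fluorotestosterone; increase over DMSO fitted.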

Assay [11] in a line: STM_H9_NormalizedViability: Cytotoxicity Assessment at 120 hours in the Stemina devTOX quickPredict H9 human embryonic stem cell (hESC)-based Assay (AID 2283784). An outline of the steps:
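Viability of the cell layer was taken from live-cell protease cleavage of a fluorogenic substrate after compound exposure of undifferentiated H9 stem cells, with replenishment each 24h. Fluorescence was normalized to vehicle (0.1% DMSO).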

In assay [12] the target is Estrogen receptor beta (Homo sapiens) (UniProt Q92731). Put plainly: ATG_hERb_XSP1: Attagene TRANS-FACTORIAL Multi-Species (XSP1) HepG2 Assay for human Estrogen Receptor (ESR2) (AID 2283788). An outline of the steps:
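HepG2 cells transiently transfected with multiplexed GAL4-UAS reporter units carrying chimeric human ERβ-Gal4; 24 h compound exposure with 3 nM 6-alpha-fluorotestosterone present. Reporter mRNA quantified by RT-PCR, FAM labelling and capillary electrophoresis; gain-of-signal fitted versus DMSO.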

The nature of assay [13]: ATG_M_06_XSP1: Attagene TRANS-FACTORIAL Multi-Species (XSP1) HepG2 Assay for M06 Transcription Factor (Internal Marker) (AID 2283790). An outline of the steps: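 This background-control readout tracks M06 reporter mRNA, measured by RT-PCR and capillary electrophoresis. HepG2 cells transiently carrying the GAL4-UAS reporter panel were dosed for 24 h with 3 nM 6-alpha-fluorotestosterone added for partial AR stimulation; increases were scored relative to DMSO.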

Assay [14] can be described thus: ATG_M_61_XSP1: Attagene TRANS-FACTORIAL Multi-Species (XSP1) HepG2 Assay for M61 Transcription Factor (Internal Marker) (AID 2283797). An outline of the steps: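 Background-control readout: reporter transcripts measured by RT-PCR and capillary electrophoresis 24 h after dosing transiently transfected HepG2 multi-reporter cells, with 3 nM 6-alpha-fluorotestosterone present. Fitted in the positive direction relative to DMSO.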

Assay [15] is described as follows: ACEA_ER_AUC_viability: ACEA Biosciences xCELLigence Real-Time Cell Analysis on Estrogen Receptor Agonism for Viability (AID 2283782).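 Note: hit means loss of impedance signal meaning reduced cell growth or viability.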 An outline of the steps:
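Viability endpoint: reduced impedance area under the curve relative to DMSO, recorded by real-time electrode sensing over ~80 h of continuous exposure. Duplicate plates of T47D in hormone-depleted medium; eight concentrations, 1:4 dilutions, 100 uM maximum.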

The test system of assay [16] is zebrafish Androgen Receptor (AR), gene 100005148. Put plainly: ATG_zfAR_XSP1: Attagene TRANS-FACTORIAL Multi-Species (XSP1) HepG2 Assay for zebrafish Androgen Receptor (AR) (AID 2283771). An outline of the steps: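 Gain-of-signal versus DMSO was measured as reporter transcripts quantified by RT-PCR, fluorescent labelling and capillary electrophoresis after 24 h chemical exposure. The cells were HepG2 expressing a chimeric zebrafish AR-GAL4, co-stimulated with 3 nM 6-alpha-fluorotestosterone.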

Data on 11 compounds can be found in PubChem BioAssay (EPA / NIEHS).

The structures appear in SMILES notation. Inconclusive results are not listed. Calls of active or inactive are those of the source. Rule for the calls: active = hit-call score of the fitted dose curve at least 0.9, where 1 is the maximum; inconclusive = response in the unintended direction; inactive = score below 0.9.

Chain of zebrafish Estrogen Receptor (ESR1), esr1 (gene 259252) (P57717 whole entry, looked up, the tested form may be a part): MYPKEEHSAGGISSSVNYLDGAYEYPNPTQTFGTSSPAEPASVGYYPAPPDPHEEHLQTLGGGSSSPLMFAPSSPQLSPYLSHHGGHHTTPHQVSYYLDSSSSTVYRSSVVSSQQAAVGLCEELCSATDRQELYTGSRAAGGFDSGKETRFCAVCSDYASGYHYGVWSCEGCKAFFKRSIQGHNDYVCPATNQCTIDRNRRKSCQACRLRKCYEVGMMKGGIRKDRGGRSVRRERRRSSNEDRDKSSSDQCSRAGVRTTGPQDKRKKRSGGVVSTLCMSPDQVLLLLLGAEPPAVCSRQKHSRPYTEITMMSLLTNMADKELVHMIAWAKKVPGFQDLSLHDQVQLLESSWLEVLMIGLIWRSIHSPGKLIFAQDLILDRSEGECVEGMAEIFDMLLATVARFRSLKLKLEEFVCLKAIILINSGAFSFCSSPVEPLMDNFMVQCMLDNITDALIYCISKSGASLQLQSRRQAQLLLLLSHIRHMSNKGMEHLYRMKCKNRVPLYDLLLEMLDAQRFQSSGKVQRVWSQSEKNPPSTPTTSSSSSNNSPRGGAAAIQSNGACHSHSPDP
Chain of Estrogen receptor (Homo sapiens) (P03372 whole entry, looked up, the tested form may be a part): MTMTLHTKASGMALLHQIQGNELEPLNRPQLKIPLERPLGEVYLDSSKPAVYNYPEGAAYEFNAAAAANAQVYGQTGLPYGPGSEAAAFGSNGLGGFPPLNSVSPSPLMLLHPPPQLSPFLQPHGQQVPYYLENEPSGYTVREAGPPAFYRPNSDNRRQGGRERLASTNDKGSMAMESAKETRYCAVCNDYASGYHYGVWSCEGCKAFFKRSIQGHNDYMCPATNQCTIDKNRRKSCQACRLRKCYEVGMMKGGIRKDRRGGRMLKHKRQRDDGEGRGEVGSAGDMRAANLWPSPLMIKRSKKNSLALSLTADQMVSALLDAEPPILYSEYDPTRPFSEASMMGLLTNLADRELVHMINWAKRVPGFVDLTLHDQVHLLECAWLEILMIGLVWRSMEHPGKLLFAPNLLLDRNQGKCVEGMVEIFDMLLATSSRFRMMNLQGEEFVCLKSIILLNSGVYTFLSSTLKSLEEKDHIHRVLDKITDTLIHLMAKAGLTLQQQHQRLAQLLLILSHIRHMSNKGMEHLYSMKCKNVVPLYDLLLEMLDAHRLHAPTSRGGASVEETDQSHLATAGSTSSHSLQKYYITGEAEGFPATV
Chain of chicken Estrogen Receptor (ESR1), ESR1 (gene 396099) (P06212 whole entry, looked up, the tested form may be a part): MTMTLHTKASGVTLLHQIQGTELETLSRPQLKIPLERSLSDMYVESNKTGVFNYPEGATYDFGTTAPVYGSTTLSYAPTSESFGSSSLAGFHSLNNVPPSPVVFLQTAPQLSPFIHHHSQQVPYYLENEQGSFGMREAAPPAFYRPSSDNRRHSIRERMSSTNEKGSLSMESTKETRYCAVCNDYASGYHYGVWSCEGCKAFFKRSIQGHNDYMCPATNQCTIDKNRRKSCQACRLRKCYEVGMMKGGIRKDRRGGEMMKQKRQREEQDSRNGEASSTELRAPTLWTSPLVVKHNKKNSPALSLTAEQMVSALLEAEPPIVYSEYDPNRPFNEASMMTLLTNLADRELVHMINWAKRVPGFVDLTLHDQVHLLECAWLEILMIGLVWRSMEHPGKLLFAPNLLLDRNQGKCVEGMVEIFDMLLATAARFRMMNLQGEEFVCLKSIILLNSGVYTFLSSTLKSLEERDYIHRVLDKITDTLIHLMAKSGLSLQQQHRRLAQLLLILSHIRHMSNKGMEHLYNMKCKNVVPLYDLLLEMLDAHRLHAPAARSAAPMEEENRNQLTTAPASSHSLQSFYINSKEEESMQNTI
Chain of Estrogen receptor beta (Homo sapiens) (Q92731 whole entry, looked up, the tested form may be a part): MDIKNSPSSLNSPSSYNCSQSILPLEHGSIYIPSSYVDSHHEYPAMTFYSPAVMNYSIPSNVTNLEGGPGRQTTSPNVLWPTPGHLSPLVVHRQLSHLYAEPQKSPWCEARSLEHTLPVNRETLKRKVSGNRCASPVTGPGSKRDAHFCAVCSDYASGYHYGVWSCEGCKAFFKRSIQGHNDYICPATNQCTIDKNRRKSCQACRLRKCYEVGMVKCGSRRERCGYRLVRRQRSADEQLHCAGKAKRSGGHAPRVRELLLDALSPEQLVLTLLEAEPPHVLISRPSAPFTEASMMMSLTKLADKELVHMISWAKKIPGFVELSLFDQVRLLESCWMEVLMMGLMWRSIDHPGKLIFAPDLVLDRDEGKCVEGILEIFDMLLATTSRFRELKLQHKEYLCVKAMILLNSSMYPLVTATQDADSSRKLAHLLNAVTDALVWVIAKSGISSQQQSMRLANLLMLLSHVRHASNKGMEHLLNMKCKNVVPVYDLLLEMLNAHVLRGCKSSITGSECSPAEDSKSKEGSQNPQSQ

Regarding `COP(=O)(OC)O/C(C)=C/C(=O)N(C)C`, the call in [1] and in assay [2] was inactive.

As for `CCC(C)n1c(=O)[nH]c(C)c(Br)c1=O` (stereo not given), the result in [1] and in assay [2] was inactive.

A word on the AC50: it is the concentration giving half of the maximal activity seen. Take `C=C(C)CN(CC)c1c([N+](=O)[O-])cc(C(F)(F)F)cc1[N+](=O)[O-]`: the concentration at half-maximal activity (AC50) is 73 µM (active) in assay [1] and 50 µM (active) in [2].

Take `COCC(=O)N(c1c(C)cccc1C)C(C)C(=O)OC` (stereo not given): the compound was classed as inactive in assay [1].

As to `CCN(CC)C(=O)C(C)Oc1cccc2ccccc12` (stereo not given), the result in [3], in assay [1], in [2], in assay [8], in assay [9] and in assay [11] was inactive. Also, the result in [13] and in [14] was inactive. Moreover, the AC50 in assay [4] was 27.1 µM (active); in [5], 27.4 µM (active); in assay [6], 24.8 µM (active); in [7], 25.8 µM (active); in assay [10], 5.99 µM (active); in [12], 100 µM (active).

Turning to `Cc1ccc(N=CN(C)C=Nc2ccc(C)cc2C)c(C)c1`, the AC50 in [1] is 14.5 µM (active); in [2], 17.6 µM (active); in assay [15], 50 µM (active).

In the case of `CC(C)=CC1C(C(=O)OCc2coc(Cc3ccccc3)c2)C1(C)C` (stereo not given), the AC50 was 46 µM (active) in [1], 40.4 µM (active) in assay [2] and 84 µM (active) in assay [15].

Take `CN/C(=N\[N+](=O)[O-])NCc1cnc(Cl)s1`: the compound was classed as inactive in assay [1] and in assay [2].

As for `CNC(=O)N(C)c1nnc(C(C)(C)C)s1`, the compound was classed as inactive in assay [1], in assay [2] and in assay [15].

With `OC(c1ccc(Cl)cc1)(c1ccc(Cl)cc1)C(Cl)(Cl)Cl`, the AC50 is 14.5 µM (active) in [1], 13 µM (active) in assay [2] and 26.4 µM (active) in assay [15].

With `CSC(=O)c1c(C(F)F)nc(C(F)(F)F)c(C(=O)SC)c1CC(C)C`, the call in [16], in assay [3], in assay [7], in assay [8] and in [10] was inactive. The concentration at half-maximal activity (AC50) in assay [4] is 32.3 µM (active); in assay [5], 0.955 µM (active); in [2] it was 37.4 µM (active); in assay [9], 6.12 µM (active); in [15], 81.2 µM (active).
